Reference: PubChem BioAssay
Potency and affinity values are given separately. Activity calls are given as the source filed them. The rule behind the calls is not given here.

target: Plasmodium falciparum protein kinase 6 (PK6, PF3D7_1337100) (UniProt Q8IDW1); test: PfPK6 kinase inhibitors, biochemical, TCAMS library (AID 1159586); settings: recombinant PfPK6, Kinase-Glo ATP depletion luminescence
Sequence (Q8IDW1 1-305): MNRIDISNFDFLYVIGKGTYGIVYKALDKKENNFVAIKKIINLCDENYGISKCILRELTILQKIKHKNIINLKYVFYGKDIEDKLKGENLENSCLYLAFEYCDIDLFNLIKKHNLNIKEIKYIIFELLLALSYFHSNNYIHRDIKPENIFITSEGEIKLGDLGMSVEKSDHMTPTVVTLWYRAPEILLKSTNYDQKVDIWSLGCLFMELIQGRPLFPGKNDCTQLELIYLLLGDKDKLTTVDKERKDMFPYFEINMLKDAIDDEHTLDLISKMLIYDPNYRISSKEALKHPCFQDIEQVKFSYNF

outcome, inactive:
c1ccc(CCNCc2cccc(-c3ccc(CNc4ccc5ncccc5c4)cc3)c2)cc1
CC(C)(C)Oc1ccc(C[C@@H]2NC3(C(=O)N(Cc4ccc(Cl)c(Cl)c4)c4ccccc43)C3C(=O)N(c4ccc(Br)cc4)C(=O)C32)cc1 (stereo not given in full)
CCOc1ccccc1CNc1nccc(NCCc2cn(C)c3ccccc23)n1
COc1ccc(CNCc2ccsc2)cc1-c1ccc(OC)c(S(=O)(=O)NCCN2CCCC2)c1
COC1CCC(C(=O)Nc2ccc(-c3cccc(-c4nc5c(C)cccc5[nH]4)c3)cc2)CC1 (stereo not given)
CC(C)c1ccc(-c2noc(SCC(=O)N3CCCCC3C)n2)cc1 (stereo not given)
COc1cc(OC)c(NC(=O)Nc2ccnc3ccccc23)cc1Cl
CCn1c2c(c(=N)c3ccccc31)CCC2
CC(=O)Nc1ccc(S(=O)(=O)Nc2c(C)cc(Cc3cnc(N)nc3N)cc2C)cc1
O=C(CCn1c2ccccc2c2ccccc21)NN=Cc1ccco1
COc1cc(CCN=C(N)/C=C/c2ccc(Cl)cc2)ccc1Cl
CC(C)CC(NC(=O)c1cccc(OCCN2CCOCC2)c1)C(=O)NC(/C=N/NC(=O)c1ccccc1)CCc1ccccc1 (stereo not given)
O=C(/C=C/c1c(Cl)cccc1Cl)NC1CCC(CN2CCC(c3c[nH]c4ccncc34)CC2)CC1 (stereo not given)
CN1CCC(Oc2ccc(CN3CC[C@H](NC(=O)c4ccc(F)c(F)c4)C3)c3ccccc23)C1 (stereo not given in full)
O=C(/C=C/c1ccc2ccccc2c1)NCC1(c2ccc(-c3ccccc3)cc2)CCOCC1
